Unmarked numbers belong to inactive results. Calls of active or inactive are those of the source. Cut-off read from the data, not from the text of the source, unless noted: active = inhibition above about 30%; inactive = the rest.
Key:
[1] = biological target: Nuclear receptor coactivator 3 (Homo sapiens) (UniProt Q9Y6Q9); assay: SRC3 coactivator transcriptional activity inhibitors, confirmation, cell-based, luminescence, quadruplicate (AID 588792;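 active = mean inhibition over 43.08%, the solvent-only control mean plus 3 SD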;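 note: 0% = DMSO treated cells and 100% = gossypol at 36 µM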); conditions: HEK293 GAL4-SRC3 luciferase reporter, at 3.6 µM, hits give high values
Sequence of Nuclear receptor coactivator 3 (Homo sapiens) (Q9Y6Q9 whole entry, looked up, the tested form may be a part): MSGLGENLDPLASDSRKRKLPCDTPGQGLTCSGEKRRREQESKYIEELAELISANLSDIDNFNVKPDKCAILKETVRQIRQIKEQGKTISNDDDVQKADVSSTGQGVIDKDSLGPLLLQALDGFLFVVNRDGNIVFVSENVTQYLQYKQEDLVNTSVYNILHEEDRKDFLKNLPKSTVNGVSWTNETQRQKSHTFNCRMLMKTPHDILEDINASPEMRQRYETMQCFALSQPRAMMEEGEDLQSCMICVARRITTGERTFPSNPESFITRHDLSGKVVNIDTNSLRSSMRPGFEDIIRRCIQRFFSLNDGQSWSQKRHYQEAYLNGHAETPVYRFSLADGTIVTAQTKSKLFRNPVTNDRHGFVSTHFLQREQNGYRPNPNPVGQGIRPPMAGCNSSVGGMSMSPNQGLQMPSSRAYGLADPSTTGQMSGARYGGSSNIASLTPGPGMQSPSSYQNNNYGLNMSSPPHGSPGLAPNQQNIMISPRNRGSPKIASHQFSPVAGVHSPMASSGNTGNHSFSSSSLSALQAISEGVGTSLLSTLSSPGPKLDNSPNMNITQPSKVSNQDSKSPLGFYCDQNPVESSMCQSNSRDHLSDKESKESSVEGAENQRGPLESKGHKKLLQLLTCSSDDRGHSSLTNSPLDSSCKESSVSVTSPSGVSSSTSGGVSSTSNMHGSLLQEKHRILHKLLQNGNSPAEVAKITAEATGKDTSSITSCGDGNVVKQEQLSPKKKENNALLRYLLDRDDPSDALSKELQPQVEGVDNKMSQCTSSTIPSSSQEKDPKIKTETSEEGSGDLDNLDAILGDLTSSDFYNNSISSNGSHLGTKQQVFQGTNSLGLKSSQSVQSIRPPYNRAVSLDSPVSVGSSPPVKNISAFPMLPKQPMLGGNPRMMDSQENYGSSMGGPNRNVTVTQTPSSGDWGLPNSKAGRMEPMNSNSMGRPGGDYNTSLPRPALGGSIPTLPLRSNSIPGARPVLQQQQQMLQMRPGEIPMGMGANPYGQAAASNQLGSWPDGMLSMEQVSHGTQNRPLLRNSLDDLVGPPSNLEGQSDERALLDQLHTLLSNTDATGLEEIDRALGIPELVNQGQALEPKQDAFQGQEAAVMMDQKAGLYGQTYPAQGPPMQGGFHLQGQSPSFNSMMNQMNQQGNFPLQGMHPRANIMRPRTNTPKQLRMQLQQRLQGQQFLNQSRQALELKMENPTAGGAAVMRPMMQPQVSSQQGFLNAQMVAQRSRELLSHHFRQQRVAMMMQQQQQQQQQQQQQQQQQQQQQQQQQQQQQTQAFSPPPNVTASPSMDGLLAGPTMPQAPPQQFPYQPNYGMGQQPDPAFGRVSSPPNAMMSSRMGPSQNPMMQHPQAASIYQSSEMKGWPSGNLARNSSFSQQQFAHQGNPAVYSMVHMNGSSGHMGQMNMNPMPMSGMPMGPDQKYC

[2] = tested on: transactivating tegument protein VP16 (Human herpesvirus 1), Gal4-VP16 luciferase reporter; assay: VP16 transactivation inhibitors, counter-screen for SRC3 inhibitor project, cell-based, luminescence, high throughput (AID 588794); conditions: mammalian cells, VP16-driven luciferase reporter luminescence; at 3.6 µM; hits give high values

Row | SMILES | inhibition [1] | inhibition [2]
1 | O=S(=O)(c1ccccc1)c1nc(Nc2cccc(O)c2)sc1Cl | -4.35% | 0.89%
2 | CCc1ccc(N2CC(C(=O)N/N=C/c3cc([N+](=O)[O-])ccc3O)CC2=O)cc1 (configuration not stated) | -9% | 9.04%
3 | C/C(=N\NC(=S)Nc1cc(S(=O)(=O)N2CCOCC2)ccc1Cl)c1ccccc1F | 31.8% | 28.8%
4 | O=[N+]([O-])c1cc(S(=O)(=O)NCCN2CCOCC2)ccc1Sc1nnnn1-c1ccccc1 | 12.9% | -10.3%
5 | O=C(CC12CC3CC(CC(C3)C1)C2)Nc1nncs1 | 15.4% | 19.6%
6 | CNCC(C)COc1ccccc1OCc1ccccc1 (configuration not stated) | 2.54% | 10.4%
7 | CC(=O)c1c(C(C)=O)c(C)n(-c2ccc3ncccc3c2)c1C | 15.4% | 6.55%
8 | Cc1nccc(-c2ccc(-n3cnc4ccccc43)cc2)n1 | 23.8% | 12.4%
9 | COc1ccc(C(CC(=O)O)NC(=O)OC(C)(C)C)cc1 (configuration not stated) | 4.59% | 3.31%
10 | C=CCc1cccc(/C=N/NC(=O)CCC(=O)Nc2ccc(F)cc2)c1O | 26.2% | 21.1%
11 | CCc1ccc([C@@H]2CC(=O)[C@@H]3CN(S(=O)(=O)c4ccccc4C)[C@H](c4ccc(Cl)cc4)C[C@@H]3N2S(=O)(=O)c2ccc(C)cc2)cc1 | 15.5% | 4.71%
12 | CCSc1nnc(NC(=O)C(CC)(C(F)(F)F)C(F)(F)F)s1 | 7.54% | 19.6%
13 | Cc1cc(Br)cc(/C=N/NC(=O)c2ccc3c(c2)OCO3)c1O | 18.9% | 26.3%
14 | CCN(c1ccccc1)S(=O)(=O)c1ccc(C(=O)Nc2nnc(-c3ccco3)o2)cc1 | 8.7% | 9.19%
15 | Cc1ccccc1OCc1n(CC(=O)OC2CC(C)CCC2C(C)C)c2ccccc2[n+]1C (configuration not stated) | 13% | 22.8%
16 | O=C(NCC1CCCO1)c1cccc2c1C(=O)c1ccc(N3CCC(Cc4ccccc4)CC3)cc1S2(=O)=O (configuration not stated) | -2.13% | 10.6%
17 | CC(=O)c1cc(CC=C(C)C)c(O)c(CC=C(C)C)c1O | 4.99% | -4.39%
18 | CN1CCCC(n2nc(Cc3ccc(Cl)cc3)c3ccccc3c2=O)CC1 (configuration not stated) | 10.3% | 2.25%

Row | SMILES | inhibition [1] | inhibition [2]
19 | CCC(C)(C(=O)NC1CCCC1)N(C(=O)CNC(C)=O)c1ccc(C)cc1 (configuration not stated) | 0.65% | -7.27%
20 | CCSc1ccccc1C(=O)NCc1ccc2c(c1)OCO2 | 1.07% | -10.1%
21 | COc1ccc(C(=O)C2CCCN(Cc3cccn3-c3ccccn3)C2)c(C)c1 (configuration not stated) | 26.1% | 9.76%
22 | CCOC(=O)CN(C(=O)COc1nc(C)cc(C)c1C#N)c1ccc(Cl)cc1 | 4.25% | 1.1%
23 | Brc1ccc2ncc3ccccc3c2c1 | 40.2% | 19.1%
24 | COc1ccc(S(=O)(=O)N2CCCCCC2)cc1C(=O)N(C)CC(=O)Nc1cc(C)ccc1C | 8.3% | 10.6%
25 | COc1ccc(C(=O)/C=C/c2cc(OC)c(O)c(OC)c2)c(F)c1 | 26.6% | 17.7%
26 | O=C(Nc1ccc([N+](=O)[O-])cc1)Nc1nc(-c2ccc(Cl)s2)cs1 | 60.4% (active) | 71.6% (active)
27 | CCOC(=O)c1cccc(NC(=O)CSc2nc3cccnc3n2C)c1 | 9.81% | 25.1%
28 | Cc1noc(C)c1COC(=O)c1cc(F)c(F)cc1Cl | 2.84% | 1.74%
29 | Cc1cc(C(F)(F)F)c(C#N)c(SCC(=O)Nc2nc3ccccc3s2)n1 | 49.7% (active) | 37.2% (active)
30 | Cc1ccccc1OCCNC(=O)c1ccccc1Sc1ccccc1C#N | 6.19% | 1.44%
31 | CC(=O)Nc1nc(C)c(-c2csc(Nc3cccc([N+](=O)[O-])c3)n2)s1 | 7.09% | -11.4%
32 | C=CCn1c(SCC(=O)NC2CCCC2)nnc1-c1ccccn1 | -14.7% | -2.97%
33 | Fc1ccccc1-c1csc(=Nc2cccnc2)n1CCCn1ccnc1 | 37.4% | 25.1%
34 | Cc1ccc(S(=O)(=O)C(C#N)c2nc3ccccc3nc2N2CCN(C)CC2)cc1 (configuration not stated) | 19.1% | -2.04%
35 | CCN1/C(=C/c2cc[n+](C)cc2)C=Cc2cc(C)ccc21 | 17% | 70.9% (active)
36 | Cc1cc(C)c2nc3nc(C)cc(C)c3c(N)c2c1 | 24.5% | 57.9% (active)

— PubChem BioAssay
